# In PubChem BioAssay AID504456 (NMMLSC, 2011):
# This is one part of the list. Active and inactive are the calls of the source.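 How the source made its calls: active means growth rating at most 1 for wild type yeast while the TORC1 bypass strain still grows fully, rated 3; inactive means the rest.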
# Experiment: wild-type yeast growth inhibition sparing TORC1 bypass cells, mechanism study for yeast TOR pathway GFP screen, BY4741 wild type, TORC1 bypass strain (AID 504456)
# Settings: S. cerevisiae BY4741 spot growth rating, 48-72 h, at 30 µM
# [1] = TORC1 bypass strain growth rating
compound,measurement,setting,value
Cc1ccc(-c2nn(C(C)(C)C)c3ncnc(N)c23)cc1,growth rating (0-3),[1],3
same,growth rating (0-3),stronger effect = lower value,3 (inactive)
CN(C)CCCNc1nc(N)c([N+](=O)[O-])c(Nc2cccc(F)c2)n1,growth rating (0-3),[1],3
same,growth rating (0-3),stronger effect = lower value,3 (inactive)
